Active and inactive are the calls of the source.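 Rule for the calls: active = fitted half-maximal concentration AC50 at or below ten times the highest valid tested dose, with signal falling as DNA is displaced (actives reach about 34 µM in these data); inconclusive = flat fit at moderate signal loss, or poor fit quality; inactive = the rest, including signal rising instead of falling.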
Assay: acridine orange-DNA binding displacement – biochemical, fluorescence polarization, cherry-picked samples, set 2, artefact control for KSHV LANA DNA-binding inhibitor project, dose response (AID 504727)

| Compound | AC50 |
| --- | --- |
| CC1=NCCc2c1[nH]c1cc(O)ccc21 | 3.74 µM (active) |
| Nc1ccc2ccc3cccc[n+]3c2c1 | 1.87 µM (active) |
| COc1ccc(OC)c(N2C(=O)NC(=O)/C(=C\c3ccc([N+](=O)[O-])s3)C2=O)c1 | inactive |
| CC(Cc1ccccc1)NC(=O)NC(C)Cc1ccccc1 (centres undefined) | inactive |
| Cc1cc(OCC(=O)OC(C)(C)C)c2c3c(c(=O)oc2c1)CCC3 | inactive |
| COC(=O)C1=C(c2ccc(OC(F)(F)F)cc2)C[C@@H]2CC[C@H]1N2C(=O)NC1CCCCC1 | inactive |
| CCN(CC)C(=O)c1ccc2c(c1)C1C=CCC1C(C(=O)O)N2 (centres undefined) | inactive |
| CCOC(=O)C1CCCN(c2ccc([N+](=O)[O-])c3nonc23)C1 (centres undefined) | 3.67 µM (active) |
| CC(C)CC(=O)Nc1ccc(S(=O)(=O)N2CC3CC(C2)c2cccc(=O)n2C3)cc1 (centres undefined) | inactive |
| Cc1cc(=O)oc2cc(OCC(=O)N3CCN(Cc4ccc5c(c4)OCO5)CC3)ccc12 | inactive |
| Cc1cc(/C=C2\C(=O)NC(=O)N(Cc3ccccc3)C2=O)c(C)n1-c1ccc(Cl)c(C(=O)O)c1 | inactive |
| O=[N+]([O-])c1ccc(N2CCCCCC2)c2nonc12 | 13.7 µM (active) |
| CCn1c(O)c(N=Nc2cccc(S(=O)(=O)N3CCOCC3)c2)c(=O)n(CC)c1=S | inactive |
| O=c1c2ccccc2nc(/C=C\c2ccccc2[N+](=O)[O-])n1-c1ccccc1O | inactive |
| Nc1ccc2nonc2c1[N+](=O)[O-] | 8.02 µM (active) |
| CC(OC(=O)c1cn(C)c2ccccc12)C(=O)N1CCCC1 (centres undefined) | inactive |
| CN1CCN(c2ccc([N+](=O)[O-])c3no[n+]([O-])c23)CC1 | 29.2 µM (active) |
| O=C(O)c1cccc2c1NC(C(=O)O)C1CC(Sc3ccccc3[N+](=O)[O-])C(Cl)C21 (centres undefined) | inactive |
| CCOC(=O)c1c(/N=C/c2c(O)n(-c3cccc(C)c3)c(=O)[nH]c2=O)sc2c1CCCC2 | inactive |
| CCCCc1ccc(C(=O)O)nc1 | inactive |
| CN(C)C1C(=O)C(C(N)=O)=C(O)C2(O)C(=O)C3=C(O)c4c(O)cccc4C(C)(O)C3C(O)C12 (centres undefined) | inactive |
| O=c1[nH]c(=O)n(C2CCCCC2)c(O)c1C=Nc1ccc(N2CCOCC2)cc1 | inactive |
| N/C(=N\N=C/c1ccc(-c2ccc(O)c(C(=O)O)c2)o1)N[N+](=O)[O-] | inactive |
| COCCNC(=O)Cn1cc(/C=C2\C(=O)NC(=O)N(c3cccc(C)c3C)C2=O)c2ccccc21 | 20.4 µM (active) |
